# In publication PMC12431657, “Discovery and mechanistic insights of dibenzoylmethane as a broad spectrum inhibitor of coronavirus” (PLOS Pathogens, 2025):
# Where a name gives a salt, the structure may show the parent alone. Read-outs that look alike come from different tables or passages of the source. Screen size: about 3,300 compounds; about 95 (3%) showed an effect of 50% or more. The entries come from a sample that favours strong results as a whole.
# Tested on: HCoV-229E
# Design: species or system Huh-7; HTS, protection from HCoV-229E induced cell death, luminescent cell viability (CellCounting-Lite 2.0), inhibition rate
# Details: 24 h post infection, 1 h compound pre-incubation, 10 µM, inhibitor
Compound,229E Inhibition rate [%],"229E Inhibition rate (229E Inhibition rate, 24 h) [%]"
O=C(N[C@H](COC(=O)[C@H](Cc1ccccc1)NC(=O)c1ccccc1)Cc1ccccc1)c1ccccc1 [Asperphenamate],18,–
CCCCC/C=C\C/C=C\CCCCCCCC(=O)NCc1ccccc1 [N-Benzyllinoleamide],24.5,–
CCCCCCCCCCC/C=C\CCCCC(=O)O [Petroselinic acid],0,–
CCCCCCCCCCCCCCCCCC(=O)NCc1ccccc1 [N-Benzyloctadecanamide],46.3,–
CCCCCCCC/C=C\CCCCCCCC(=O)NCc1ccccc1 [N-Benzyloleamide],52.8,–
CCCCCC/C=C\CCCC(=O)O [cis-5-Dodecenoic acid],63.5,–
CCCCCCCC/C=C\CCCCCCCC(=O)O [Oleic acid],–,9.2
Nc1nc(=O)n([C@H]2C[C@H](O)[C@@H](CO)O2)cc1CO [5-Hydroxymethyl-2’-deoxycytidine],0,–
OC[C@H]1OC(O)[C@H](O)[C@H](O)[C@@H]1O (stereo partly drawn) [D-Allose],0,–
C=C(C)[C@@H]1CC[C@]2(COC(C)=O)CC[C@]3(C)[C@H](CC[C@@H]4[C@@]5(C)CC[C@H](OC(C)=O)C(C)(C)[C@@H]5CC[C@]43C)[C@@H]12 [Betulin diacetate],4.9,–
O=c1ccc2cc3ccoc3c(O)c2o1 [Xanthotoxol],35.1,–
"CC(C)=CC[C@H](OC(=O)C=C(C)C)C1=CC(=O)c2c(O)ccc(O)c2C1=O [β,β-Dimethylacrylalkannin]",17.4,–
"CC(C)=CC[C@@H](OC(=O)C=C(C)C)C1=CC(=O)c2c(O)ccc(O)c2C1=O [β,β-Dimethylacrylshikonin]",50.2,–
CC(=O)O[C@@H](CC=C(C)C)C1=CC(=O)c2c(O)ccc(O)c2C1=O [Acetylalkannin],10.1,–
C[n+]1cccc(C(=O)[O-])c1 [Trigonelline],–,7.5
O=c1cc(-c2ccccc2)oc2cc(O[C@@H]3O[C@H](CO)[C@@H](O)[C@H](O)[C@H]3O)c(O)c(O)c12 [Oroxin A],34.7,–
CC(=O)c1ccc[nH]1 [2-Acetylpyrrole],51.6,–
CC(=O)c1ccccc1 [Acetophenone],31.9,–
O=C(O)c1ccc[nH]1 [Pyrrole-2-carboxylic acid],6.8,–

Compound,229E Inhibition rate [%],"229E Inhibition rate (229E Inhibition rate, 24 h) [%]"
CCCCCCCCC1=C(CCCCCCCC(=O)O)C1 [Sterculic acid],20,–
CC(=O)NCCCCCN [N-(5-Aminopentyl)acetamide],61.9,–
CC(=O)NCCCCNCCCN [N8-Acetylspermidine dihydrochloride],37.4,–
CC(=O)NCCCCN [N-Acetylputrescine hydrochloride],17.4,–
C[C@@]1(C(=O)O)CC[C@]2(C)CC[C@]3(C)C4=CC(=O)c5c(cc(O)c(O)c5C=O)[C@]4(C)CC[C@@]3(C)[C@@H]2C1 [Demethylzeylasteral],6.3,–
CCCCCCC/C=C/C(=O)CCc1ccc(O)c(OC)c1 [[8]-Shogaol],39.3,–
C/C=C1/CN2CCc3c([nH]c4ccccc34)[C@@H]2C[C@@H]1/C(=C/OC)C(=O)OC [Geissoschizine methyl ether],0,–
C/C=C1/CN2[C@@H]3C[C@@]45c6ccccc6N[C@]4(O3)[C@@H]2C[C@@H]1[C@H]5C(=O)OC [Picrinine],51.7,–
C/C=C1/CN2[C@H]3Cc4c([nH]c5ccccc45)[C@]2(O)C[C@@H]1[C@@]3(CO)C(=O)OC [16-Epivoacarpine],7.1,–
O=C(O)CNC(=O)/C=C/c1ccccc1 [Cinnamoylglycine],41.7,–
O=C(O)C[C@@](O)(C(=O)O)[C@H](O)C(=O)O [(-)-Hydroxycitric acid],12.3,–
CC(C)=C/C=C1\O[C@@H]2CC(C)=CC(=O)[C@@H]2[C@]1(C)O [Bisabolangelone],30,–
O=Cc1ccc(O)cc1 [p-Hydroxybenzaldehyde],10.9,–
CC(C)=CCC[C@](C)(O)[C@H]1CC[C@]2(C)[C@@H]1[C@H](O)C[C@@H]1[C@@]3(C)CC[C@H](O)C(C)(C)[C@@H]3[C@@H](O[C@@H]3O[C@H](CO)[C@@H](O)[C@H](O)[C@H]3O[C@@H]3O[C@H](CO)[C@@H](O)[C@H](O)[C@H]3O)C[C@]12C [Ginsenoside Rf],28.3,–
CC(C)=CCC[C@@](C)(O)[C@H]1CC[C@]2(C)[C@@H]1[C@H](O)C[C@@H]1[C@@]3(C)CC[C@H](O)C(C)(C)[C@@H]3[C@@H](O[C@@H]3O[C@H](CO)[C@@H](O)[C@H](O)[C@H]3O[C@@H]3O[C@@H](C)[C@H](O)[C@@H](O)[C@H]3O)C[C@]12C [20(R)-Ginsenoside Rg2],5.2,–
CC(C)=CCC[C@](C)(O[C@@H]1O[C@H](CO)[C@@H](O)[C@H](O)[C@H]1O)[C@H]1CC[C@]2(C)[C@@H]1[C@H](O)C[C@@H]1[C@@]3(C)C[C@@H](O)[C@H](O[C@@H]4O[C@H](CO)[C@@H](O)[C@H](O)[C@H]4O[C@@H]4O[C@H](CO)[C@@H](O)[C@H](O)[C@H]4O)C(C)(C)[C@@H]3CC[C@]12C [Gypenoside XLVI],10.6,–
CC(C)=CCC[C@@](C)(O)[C@H]1CC[C@]2(C)[C@@H]1[C@H](O)C[C@@H]1[C@@]3(C)C[C@@H](O)[C@H](O[C@@H]4O[C@H](CO)[C@@H](O)[C@H](O)[C@H]4O[C@@H]4O[C@H](CO)[C@@H](O)[C@H](O)[C@H]4O)C(C)(C)[C@@H]3CC[C@]12C [Gypenoside LI],0,–
CC(C)=CCC[C@](C)(O)[C@H]1CC[C@]2(C)[C@@H]1[C@H](O)C[C@@H]1[C@@]3(C)C[C@@H](O)[C@H](O[C@@H]4O[C@H](CO)[C@@H](O)[C@H](O)[C@H]4O[C@@H]4O[C@H](CO)[C@@H](O)[C@H](O)[C@H]4O)C(C)(C)[C@@H]3CC[C@]12C [Gypenoside L],61.5,–
CC(C)=CCC[C@](C)(O)[C@H]1CC[C@]2(C)[C@@H]1[C@H](O)C[C@@H]1[C@@]3(C)CC[C@H](O)C(C)(C)[C@@H]3[C@@H](O[C@@H]3O[C@H](CO)[C@@H](O)[C@H](O)[C@H]3O[C@@H]3O[C@@H](C)[C@H](O)[C@@H](O)[C@H]3O)C[C@]12C [Ginsenoside Rg2],54.2,–
